Laboratory results from the supplement of paper PMC7411054.
Counter-ions that a name gives are not always drawn.

What was measured:
Test in all cases: phenotypically active (imaging signature differs from DMSO and reproducible) at any of 0.3-9 uM (binary (1 = active, 0 = inactive)); higher = active
Conditions in all cases: treatment time: 24 h
A549-ACTB-RAB5A = tested on: A549-ACTB-RAB5A
Procedure, shortened: (§1)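 After 24 h at 0.3, 1, 3 or 9 µM, with four wells per treatment, fifteen gene-edited A549, HepG2 and WPMY1 reporter lines carrying BFP, GFP and RFP/FusionRed were imaged live. Each well's live-cell features were expressed relative to solvent control wells. Deviation required ≥3 of 4 wells past the 95th percentile of control Euclidean distances, and reproducibility a median replicate Pearson correlation over the 95th percentile of non-replicates. Phenotypic activity rested on both.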

A549-CANX-COX4 = tested on: A549-CANX-COX4
Procedure, shortened: as §1

A549-GM130-SQSTM1 = tested on: A549-GM130-SQSTM1
Procedure, shortened: as §1

A549-TP53BP1-CLTA = tested on: A549-TP53BP1-CLTA
Procedure, shortened: as §1

A549-TUBA1B-RELA = tested on: A549-TUBA1B-RELA
Procedure, shortened: as §1

HepG2-ACTB-RAB5A = tested on: HepG2-ACTB-RAB5A
Procedure, shortened: as §1

HepG2-CANX-COX4 = tested on: HepG2-CANX-COX4
Procedure, shortened: as §1

HepG2-GM130-SQSTM1 = tested on: HepG2-GM130-SQSTM1
Procedure, shortened: as §1

HepG2-TP53BP1-CLTA = tested on: HepG2-TP53BP1-CLTA
Procedure, shortened: as §1

HepG2-TUBA1B-RELA = tested on: HepG2-TUBA1B-RELA
Procedure, shortened: as §1

WPMY1-ACTB-RAB5A = tested on: WPMY1-ACTB-RAB5A
Procedure, shortened: as §1

WPMY1-CANX-COX4 = tested on: WPMY1-CANX-COX4
Procedure, shortened: as §1

WPMY1-GM130-SQSTM1 = tested on: WPMY1-GM130-SQSTM1
Procedure, shortened: as §1

WPMY1-TP53BP1-CLTA = tested on: WPMY1-TP53BP1-CLTA
Procedure, shortened: as §1

WPMY1-TUBA1B-RELA = tested on: WPMY1-TUBA1B-RELA
Procedure, shortened: as §1

Measured: phenotypically active

O=C(CCc1ccc(O)cc1)c1c(O)cc(O)cc1O[C@@H]1O[C@H](CO)[C@@H](O)[C@H](O)[C@H]1O [Phloridzin]
inactive: A549-ACTB-RAB5A 0 | A549-CANX-COX4 0 | A549-GM130-SQSTM1 0 | A549-TP53BP1-CLTA 0 | A549-TUBA1B-RELA 0 | HepG2-ACTB-RAB5A 0 | HepG2-CANX-COX4 0 | HepG2-GM130-SQSTM1 0 | HepG2-TP53BP1-CLTA 0 | HepG2-TUBA1B-RELA 0 | WPMY1-ACTB-RAB5A 0 | WPMY1-CANX-COX4 0 | WPMY1-GM130-SQSTM1 0 | WPMY1-TP53BP1-CLTA 0 | WPMY1-TUBA1B-RELA 0

NCCc1ccc(O)c(O)c1 [dopamine]
inactive: A549-ACTB-RAB5A 0 | A549-CANX-COX4 0 | A549-GM130-SQSTM1 0 | A549-TP53BP1-CLTA 0 | A549-TUBA1B-RELA 0 | HepG2-ACTB-RAB5A 0 | HepG2-CANX-COX4 0 | HepG2-GM130-SQSTM1 0 | HepG2-TP53BP1-CLTA 0 | HepG2-TUBA1B-RELA 0 | WPMY1-ACTB-RAB5A 0 | WPMY1-CANX-COX4 0 | WPMY1-GM130-SQSTM1 0 | WPMY1-TP53BP1-CLTA 0 | WPMY1-TUBA1B-RELA 0

O=C(Nc1cccnc1)c1cc(-c2ccnc(F)c2)ccc1OCc1ccccc1
inactive: A549-ACTB-RAB5A 0 | A549-CANX-COX4 0 | A549-GM130-SQSTM1 0 | A549-TP53BP1-CLTA 0 | A549-TUBA1B-RELA 0 | HepG2-ACTB-RAB5A 0 | HepG2-CANX-COX4 0 | HepG2-GM130-SQSTM1 0 | HepG2-TP53BP1-CLTA 0 | HepG2-TUBA1B-RELA 0 | WPMY1-ACTB-RAB5A 0 | WPMY1-CANX-COX4 0 | WPMY1-GM130-SQSTM1 0 | WPMY1-TP53BP1-CLTA 0 | WPMY1-TUBA1B-RELA 0

CCc1ccc(CCOc2ccc(CC3SC(=O)NC3=O)cc2)nc1 (stereo not given) [Pioglitazone hydrochloride]
inactive: A549-ACTB-RAB5A 0 | A549-CANX-COX4 0 | A549-GM130-SQSTM1 0 | A549-TP53BP1-CLTA 0 | A549-TUBA1B-RELA 0 | HepG2-ACTB-RAB5A 0 | HepG2-CANX-COX4 0 | HepG2-GM130-SQSTM1 0 | HepG2-TP53BP1-CLTA 0 | HepG2-TUBA1B-RELA 0 | WPMY1-ACTB-RAB5A 0 | WPMY1-CANX-COX4 0 | WPMY1-GM130-SQSTM1 0 | WPMY1-TP53BP1-CLTA 0 | WPMY1-TUBA1B-RELA 0

CC(C)OC(=O)C(C)(C)Oc1ccc(C(=O)c2ccc(Cl)cc2)cc1 [Fenofibrate]
inactive: A549-ACTB-RAB5A 0 | A549-CANX-COX4 0 | A549-GM130-SQSTM1 0 | A549-TP53BP1-CLTA 0 | A549-TUBA1B-RELA 0 | HepG2-ACTB-RAB5A 0 | HepG2-CANX-COX4 0 | HepG2-GM130-SQSTM1 0 | HepG2-TP53BP1-CLTA 0 | HepG2-TUBA1B-RELA 0 | WPMY1-ACTB-RAB5A 0 | WPMY1-CANX-COX4 0 | WPMY1-GM130-SQSTM1 0 | WPMY1-TP53BP1-CLTA 0 | WPMY1-TUBA1B-RELA 0

O=c1[nH]cnc2[nH]ncc12 [Allopurinol]
inactive: A549-ACTB-RAB5A 0 | A549-CANX-COX4 0 | A549-GM130-SQSTM1 0 | A549-TP53BP1-CLTA 0 | A549-TUBA1B-RELA 0 | HepG2-ACTB-RAB5A 0 | HepG2-CANX-COX4 0 | HepG2-GM130-SQSTM1 0 | HepG2-TP53BP1-CLTA 0 | HepG2-TUBA1B-RELA 0 | WPMY1-ACTB-RAB5A 0 | WPMY1-CANX-COX4 0 | WPMY1-GM130-SQSTM1 0 | WPMY1-TP53BP1-CLTA 0 | WPMY1-TUBA1B-RELA 0

CCc1cc2c(=O)c(-c3nc4ccccc4s3)coc2c(CN2CCCCC2)c1O
inactive: A549-ACTB-RAB5A 0 | A549-CANX-COX4 0 | A549-GM130-SQSTM1 0 | A549-TP53BP1-CLTA 0 | A549-TUBA1B-RELA 0 | HepG2-ACTB-RAB5A 0 | HepG2-CANX-COX4 0 | HepG2-GM130-SQSTM1 0 | HepG2-TP53BP1-CLTA 0 | HepG2-TUBA1B-RELA 0 | WPMY1-ACTB-RAB5A 0 | WPMY1-CANX-COX4 0 | WPMY1-GM130-SQSTM1 0 | WPMY1-TP53BP1-CLTA 0 | WPMY1-TUBA1B-RELA 0

C[C@]12CC[C@@H]3c4ccc(O)cc4CC[C@H]3[C@@H]1CC[C@@H]2O [estradiol]
inactive: A549-ACTB-RAB5A 0 | A549-CANX-COX4 0 | A549-GM130-SQSTM1 0 | A549-TP53BP1-CLTA 0 | A549-TUBA1B-RELA 0 | HepG2-ACTB-RAB5A 0 | HepG2-CANX-COX4 0 | HepG2-GM130-SQSTM1 0 | HepG2-TP53BP1-CLTA 0 | HepG2-TUBA1B-RELA 0 | WPMY1-ACTB-RAB5A 0 | WPMY1-CANX-COX4 0 | WPMY1-GM130-SQSTM1 0 | WPMY1-TP53BP1-CLTA 0 | WPMY1-TUBA1B-RELA 0

CC(C)(C)NC(=O)[C@@H]1CN(Cc2cccnc2)CCN1C[C@@H](O)C[C@@H](Cc1ccccc1)C(=O)N[C@H]1c2ccccc2C[C@H]1O [indinavir]
inactive: A549-ACTB-RAB5A 0 | A549-CANX-COX4 0 | A549-GM130-SQSTM1 0 | A549-TP53BP1-CLTA 0 | A549-TUBA1B-RELA 0 | HepG2-ACTB-RAB5A 0 | HepG2-CANX-COX4 0 | HepG2-GM130-SQSTM1 0 | HepG2-TP53BP1-CLTA 0 | HepG2-TUBA1B-RELA 0 | WPMY1-ACTB-RAB5A 0 | WPMY1-CANX-COX4 0 | WPMY1-GM130-SQSTM1 0 | WPMY1-TP53BP1-CLTA 0 | WPMY1-TUBA1B-RELA 0

Cc1c(F)cc(C(=O)NC2CC2)cc1-c1ccc(C(=O)NCC(C)(C)C)cn1 [losmapimod]
inactive: A549-ACTB-RAB5A 0 | A549-CANX-COX4 0 | A549-GM130-SQSTM1 0 | A549-TP53BP1-CLTA 0 | A549-TUBA1B-RELA 0 | HepG2-ACTB-RAB5A 0 | HepG2-CANX-COX4 0 | HepG2-GM130-SQSTM1 0 | HepG2-TP53BP1-CLTA 0 | HepG2-TUBA1B-RELA 0 | WPMY1-ACTB-RAB5A 0 | WPMY1-CANX-COX4 0 | WPMY1-GM130-SQSTM1 0 | WPMY1-TP53BP1-CLTA 0 | WPMY1-TUBA1B-RELA 0

COc1ccc([C@@H]2CC(=O)c3c(O)cc(O)cc3O2)cc1O [Hesperetin]
inactive: A549-ACTB-RAB5A 0 | A549-CANX-COX4 0 | A549-GM130-SQSTM1 0 | A549-TP53BP1-CLTA 0 | A549-TUBA1B-RELA 0 | HepG2-ACTB-RAB5A 0 | HepG2-CANX-COX4 0 | HepG2-GM130-SQSTM1 0 | HepG2-TP53BP1-CLTA 0 | HepG2-TUBA1B-RELA 0 | WPMY1-ACTB-RAB5A 0 | WPMY1-CANX-COX4 0 | WPMY1-GM130-SQSTM1 0 | WPMY1-TP53BP1-CLTA 0 | WPMY1-TUBA1B-RELA 0

COc1ccc(C[C@H](C)NC[C@@H](O)c2ccc(O)c(NC=O)c2)cc1 [formoterol]
inactive: A549-ACTB-RAB5A 0 | A549-CANX-COX4 0 | A549-GM130-SQSTM1 0 | A549-TP53BP1-CLTA 0 | A549-TUBA1B-RELA 0 | HepG2-ACTB-RAB5A 0 | HepG2-CANX-COX4 0 | HepG2-GM130-SQSTM1 0 | HepG2-TP53BP1-CLTA 0 | HepG2-TUBA1B-RELA 0 | WPMY1-ACTB-RAB5A 0 | WPMY1-CANX-COX4 0 | WPMY1-GM130-SQSTM1 0 | WPMY1-TP53BP1-CLTA 0 | WPMY1-TUBA1B-RELA 0

c1ccc2c(c1)CN1CCCC1=N2 [Desoxypeganine Hydrochloride]
inactive: A549-ACTB-RAB5A 0 | A549-CANX-COX4 0 | A549-GM130-SQSTM1 0 | A549-TP53BP1-CLTA 0 | A549-TUBA1B-RELA 0 | HepG2-ACTB-RAB5A 0 | HepG2-CANX-COX4 0 | HepG2-GM130-SQSTM1 0 | HepG2-TP53BP1-CLTA 0 | HepG2-TUBA1B-RELA 0 | WPMY1-ACTB-RAB5A 0 | WPMY1-CANX-COX4 0 | WPMY1-GM130-SQSTM1 0 | WPMY1-TP53BP1-CLTA 0 | WPMY1-TUBA1B-RELA 0
